From PubChem BioAssay (NCATS) come the findings set out here.

Structures are written as SMILES. Results filed as inconclusive are left out. Active and inactive are the calls of the source. Unless noted, calls follow the shape of the dose curve; as a rule, active = well fitted curve in the direction sought with a large enough effect; inconclusive = small, poorly fitted or top-dose-only effect, or another doubt; inactive = no such curve, though single readings can be large; an effect the other way counts as inactive or inconclusive.

A short description of experiment [1]: Cytotoxicity counterscreen for NFkB agonists and antagonists (AID 624476). Also: potency is read from the fitted curve at half-maximal effect. Background: Counterscreens check selectivity or assay interference.
Experiment [2] can be described thus: qHTS Assay for Identification of Small Molecule Agonists for NFkB Signaling Pathway. (AID 624478).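 Also: compounds tested together with TNF alpha at its EC50 of 10 pM; 0% is about no effect.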 In outline: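 Compounds were added with 10 pM TNF alpha (EC50 level) to ME-180 NFkB-bla cells in low-serum Opti-MEM and incubated 5 hrs at 37 C. Beta-lactamase FRET read-out used 405 nm excitation and 460 and 530 nm emission.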
For orientation: Quantitative high-throughput screening tests each substance at several concentrations.

Experiment [3] can be described thus: qHTS Assay for Identification of Small Molecule Antagonists for NFkB Signaling Pathway. (AID 624479; calls by dose curve;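 also: pathway stimulated with TNF alpha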; also: potency is read from the fitted curve at half-maximal effect).
Experiment [4] in a line: Cell Proliferation Assay against the TMD8 Cell Line (AID 651645).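 Also: cells exposed to compound for 48 h before reading.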 The conditions noted are these: TMD8 DLBCL cell line proliferation/viability; at 46.1 µM (top of the series). In outline: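 Seed log-phase TMD8 cells in RPMI containing 5% FBS, add compounds at once, incubate 48 hours at 37C. Equilibrate to room temperature, add CellTiter-Glo, read luminescence after 15 minutes and express relative to DMSO and bortezomib controls.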

Experiment [5] is described as follows: Cell Proliferation Assay against the HBL1 Cell Line (AID 651646).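 Also: cells exposed to compound for 48 h before reading.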 The settings on record: HBL1 DLBCL cells; at 46.1 µM (top of the series). In outline:
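CellTiter-Glo luminescence after 48 h compound exposure at 37C gives percent activity, with DMSO as 100% and 9.2 uM bortezomib final as 0%. Cells: 500 log-phase HBL1 per well, RPMI plus 5% FBS.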

The nature of experiment [6]: Cell Proliferation Assay against the TMD8 Cell Line (Caspase readout at 16 hrs) (AID 651712). Also: potency is read from the fitted curve at half-maximal effect. In outline: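 Caspase-Glo luminescence measured apoptosis after a 16 h, 37 C compound exposure of TMD8 cells (500 cells/well, 5% FBS RPMI). DMSO set 0% and bortezomib at 9.2 uM final set 100% activity.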
Experiment [7] in a line: Cell Proliferation Assay against the TMD8 Cell Line (Caspase readout at 8 hrs) (AID 651713). Also: potency is read from the fitted curve at half-maximal effect. In outline: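 Apoptosis read-out: Caspase-Glo luminescence after 8 h compound exposure of TMD8 lymphoma cells at 37C, 5% CO2. Signals were normalized as percent activity between DMSO and bortezomib (9.2 uM final) controls.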
Experiment [8] can be described thus: qHTS of Nrf2 Activators: LOPAC Validation (AID 624149). Also: 0% is about no effect. In outline: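 Luciferase signal from ARE activation, read with Steady-Glo after 30 min at room temperature. Compounds were pin-transferred onto AREc32_Fluc cells (1000/well, OPTI-MEM/5% FBS, seeded overnight) and left 24 hr at 37 deg C.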
The nature of experiment [9]: HTS Assay for Allosteric Antagonists of the Human D2 Dopamine Receptor: Hit Validation in HTRF (AID 624455).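 Also: stable D1 dopamine receptor cell line scored for blocking the D1 response; % is scaled to controls: 0 for no effect and ±100 for the full control effect.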 In outline: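 Inhibition of the D1-mediated response was measured by HTRF. Cells used were a line stably expressing the D1 dopamine receptor.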
On the technique in general: TR-FRET usually uses a lanthanide donor and a delayed reading to cut background.

For `COc1ccc2c(c1)CC[C@@H](CN(C)CC(=O)O)[C@H]2c1ccccc1`, the Potency result in experiment [1], in experiment [3], in experiment [6] and in experiment [7] was “inactive” each time. For the same compound, in experiment [2], the call was inactive. Moreover, the viability (% of control) in experiment [4] was 118%. In experiment [5], the viability, percent of control was 98.5%.

Regarding `CC(C)c1ccc(Cn2ccc3c4c(N)nc(NC5CC5)nc4ccc32)cc1`, the Potency in experiment [1] is 9.35 µM (active); in [3], 16.8 µM (active); in [7] it was 6.62 µM (active). In addition, in experiment [2], the outcome was inactive. Moreover, the viability (% of control) in experiment [4] is 1.25%. Moreover, the viability, percent of control in experiment [5] came out at 1.62%.

As to `COc1ccc(C=Cc2cc(OC)c(OC)c(OC)c2)cc1O`, the Potency result in [1] and in [3] was “inactive” in each case. In [2], the call was inactive. For the same compound, the viability (% of control) in experiment [4] amounted to 0.872%. In [5], the viability, percent of control was 20.5%. Also, the Potency in experiment [6] was 0.0015 µM (active).

Turning to `CC=C1NC(=O)[C@H]2CSSCCC=C[C@H](CC(=O)N[C@H](C(C)C)C(=O)N2)OC(=O)[C@H](C(C)C)NC1=O`, in experiment [1], the Potency was 0.0935 µM (active). In addition, the compound was classed as inactive in [2]. In addition, the Potency entry in experiment [3] was “inactive”. Besides, the viability (% of control) in [4] worked out at 4.33%. Further, in experiment [5], the viability, percent of control is 3.6%.

Regarding `COC(=O)[C@]12CCC(C)(C)C[C@@H]1[C@@H]1C(=O)C=C3[C@@]4(C)C=C(C#N)C(=O)C(C)(C)[C@@H]4CC[C@@]3(C)[C@]1(C)CC2`, the figures for the Potency in experiment [1] and in experiment [3] were 1.32 µM (active) and 0.595 µM (active), respectively. In addition, the outcome in [2] was inactive.

`O=c1c2ccccc2nc2n1CCc1c-2[nH]c2ccccc12`: the compound was classed as inactive in experiment [8] and in experiment [9].

`O=C(O)c1ccc2cc(-c3ccc(O)c(C45CC6CC(CC(C6)C4)C5)c3)ccc2c1`: the Potency in experiment [1] was 0.118 µM (active); in experiment [3] it was 14.9 µM (active). Further, the call in experiment [2] was inactive. Also, in [4], the viability (% of control) amounted to 2.27%. Further, the viability, percent of control in experiment [5] was 1.91%.

For `Cc1cnc(-c2cnc(NCCNc3ccc(C#N)cn3)nc2-c2ccc(Cl)cc2Cl)[nH]1`, in [1], the Potency entry is “inactive”. For the same compound, in experiment [2], the call was inactive. For the same compound, the Potency in experiment [3] is 14.9 µM (active). For the same compound, the viability (% of control) in [4] amounted to 9.76%. For the same compound, the viability, percent of control in [5] was 22.7%.

On to `CN1CCC(CNc2ccc3ncc(-c4cccc(OC(F)(F)F)c4)n3n2)CC1`, for which the results for the Potency in experiment [1], in [3] and in [7] were 26.4 µM (active), 23.7 µM (active) and 23.5 µM (active), respectively. For the same compound, the result in experiment [2] was inactive. The viability (% of control) in [4] was 4.73%. For the same compound, the viability, percent of control in [5] turned out to be 3.91%.

`CC(C)C[C@H](NC(=O)CNC(=O)c1cc(Cl)ccc1Cl)B(O)O`: the Potency in [1] was 0.0743 µM (active); in experiment [3], 0.0084 µM (active). For the same compound, the outcome in experiment [2] was inactive. The viability, percent of control in experiment [5] was determined as 5.36%.

As for `CCCCN1CCC(CNC(=O)c2c3n(c4ccccc24)CCCO3)CC1`, the Potency result in experiment [1], in [3], in [6] and in [7] was “inactive” throughout. For the same compound, in [2], the outcome was inactive. For the same compound, the viability, percent of control in experiment [5] was found to be 93.7%.

As to `C[C@@H]1CN(CC(=O)Nc2ccc3c(c2)Cc2cccc(-c4cc(=O)cc(N5CCOCC5)o4)c2S3)C[C@H](C)O1`, the Potency result in experiment [1] and in [3] was “inactive” in each case. In [2], the outcome was inactive. Also, the viability (% of control) in experiment [4] worked out at 26.2%. For the same compound, in experiment [5], the viability, percent of control was 56.7%. The Potency in experiment [7] is 23.5 µM (active).

On to `CN(C)CC=CC(=O)Nc1cc2c(Nc3ccc(F)c(Cl)c3)ncnc2cc1O[C@H]1CCOC1`, for which the Potency is 29.6 µM (active) in [1] and 13.3 µM (active) in experiment [3]. Besides, in experiment [2], the result was inactive. Further, the viability, percent of control in [5] was determined as 1.34%.

Turning to `CC1(C)CCC(c2ccc(Cl)cc2)=C(CN2CCN(c3ccc(C(=O)NS(=O)(=O)c4ccc(N[C@H](CCN5CCOCC5)CSc5ccccc5)c(S(=O)(=O)C(F)(F)F)c4)cc3)CC2)C1`, the Potency in [1] is 4.18 µM (active); in [3] it was 14.9 µM (active); in [7] it was 29.6 µM (active). Moreover, in experiment [2], the compound was classed as inactive. Further, the viability (% of control) in experiment [4] came out at 1.35%. For the same compound, the viability, percent of control in experiment [5] was determined as 3.35%.

`Cc1cn(-c2cc(NC(=O)c3ccc(C)c(Nc4nccc(-c5cccnc5)n4)c3)cc(C(F)(F)F)c2)cn1`: the Potency is 9.35 µM (active) in experiment [1] and 2.11 µM (active) in [3]. Besides, the outcome in experiment [2] was inactive. Besides, the viability (% of control) in experiment [4] worked out at 17.5%. In addition, the viability, percent of control in experiment [5] is 14.5%. Also, the Potency entry in experiment [7] was “inactive”.

`N#Cc1c(O)c2c(-c3ccc(-c4ccccc4O)cc3)csc2[nH]c1=O`: the Potency entry in [1], in experiment [3], in [6] and in experiment [7] was “inactive” throughout. The result in experiment [2] was inactive. Besides, in experiment [5], the viability, percent of control came to 114%.

As to `CC(=O)OCCN1C(=O)c2c(C)nc3ccc(S(=O)(=O)N4CCOCC4)cc3c2C1=O`, the Potency result in experiment [1], in [3], in experiment [6] and in experiment [7] was “inactive” each time. Moreover, the compound was called inactive in experiment [2]. Further, the viability, percent of control in experiment [5] worked out at 105%.

`CN1CCN(c2ccc3nc(-c4c(N)c5c(F)cccc5[nH]c4=O)[nH]c3c2)CC1`: the figures for the Potency in [1], in experiment [3] and in [7] were 16.6 µM (active), 0.421 µM (active) and 18.7 µM (active), respectively. The result in [2] was inactive. Also, in [4], the viability (% of control) is -0.299%. Also, the viability, percent of control in experiment [5] worked out at 0.538%.

In the case of `NC(=O)Nc1cc(-c2cccc(F)c2)sc1C(=O)N[C@H]1CCCNC1`, the Potency in [1] was 1.32 µM (active); in [3] it was 14.9 µM (active); in experiment [6] it was 0.0418 µM (active). In addition, the outcome in experiment [2] was inactive. Also, the viability, percent of control in experiment [5] was found to be 19.6%.

As to `Nc1ccccc1NC(=O)c1ccc(CNC(=O)OCc2cccnc2)cc1`, the Potency entry in [1], in experiment [3] and in experiment [7] was “inactive” in each case. Moreover, the compound was classed as inactive in [2]. The viability, percent of control in experiment [5] amounted to 4.18%.

Take `O=C(C=Cc1c(C(=O)O)[nH]c2cc(Cl)cc(Cl)c12)Nc1ccccc1`: the Potency entry in experiment [1], in [3], in [6] and in experiment [7] was “inactive” each time. Also, the compound was classed as inactive in experiment [2]. Moreover, the viability, percent of control in [5] was determined as 112%.

For `COc1cc2ncnc(Nc3ccc(F)c(Cl)c3)c2cc1NC(=O)C=CCN1CCCCC1`, the Potency in experiment [1] is 20.9 µM (active); in experiment [3], 16.8 µM (active); in experiment [7], 23.5 µM (active). Moreover, in experiment [2], the compound was classed as inactive. Also, in experiment [4], the viability (% of control) was -0.755%. Besides, the viability, percent of control in experiment [5] worked out at 0.0432%.

For the compound `CC(NCc1ccc2c(c1)nc(NC(=O)c1ccc(-c3cn[nH]c3)s1)n2CC(C)(C)O)C(C)(C)C` (stereo not given), the values for the Potency in experiment [1], in [3] and in experiment [7] were 0.332 µM (active), 0.0266 µM (active) and 0.332 µM (active), respectively. In [2], the compound was classed as inactive. Also, the viability (% of control) in experiment [4] was found to be 1.7%. Also, the viability, percent of control in experiment [5] is 1.76%.

As to `O=C(O)[C@H](Cc1c[nH]c2ccccc12)N1C(=O)c2ccccc2C1=O`, the Potency result in experiment [1], in experiment [3], in experiment [6] and in [7] was “inactive” throughout. For the same compound, the compound was called inactive in experiment [2]. For the same compound, in [5], the viability, percent of control was 130%.

For `CC[C@@H]1C(=O)N(C)c2cnc(Nc3ccc(C(=O)NC4CCC(N5CCN(CC6CC6)CC5)CC4)cc3OC)nc2N1C(C)C` (stereo not given in full), the Potency in experiment [1] is 13.2 µM (active); in [3], 5.3 µM (active); in experiment [7] it was 26.4 µM (active). The compound was called inactive in experiment [2]. Also, the viability (% of control) in experiment [4] worked out at 3.58%. In [5], the viability, percent of control was found to be 4.22%.
